# Experimental data reported in PubChem BioAssay.
# Entries with a potency or affinity are not part of this list. Records with an inconclusive call do not appear. The source made the active and inactive calls.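 The calls were made as follows: active = signal-lowering compounds whose fitted half-maximal concentration is at or below twice the top tested dose in every run; inconclusive = runs disagree, flat 30 to 70% inhibition, or poor curve fit; inactive = the rest.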
# Assay: inhibitors of CMV-promoter luciferase reporter, dose response, counter-screen for Pax8 inhibitor project, cell-based, HEK293, luminescence, dry powder (AID 743020);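 also: HEK293 cells stably expressing the CMV luciferase reporter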
# Conditions: SteadyGlo luminescence, 24 h; series mostly up to 35 µM
row,Structure (SMILES),outcome
1,COc1cccc(S(=O)(=O)N2C[C@@H]3N[C@H](C2)C3c2ccc(/C=C/c3ccccc3)cc2)c1 (stereo not given in full),inactive
2,O=C(Nc1ccc(F)cc1)N1CCCCN2[C@@H](CO)[C@@H](c3ccc(C#Cc4ccccc4)cc3)[C@@H]2C1,inactive
3,C[C@H](CO)N1C[C@H](C)[C@@H](CN(C)Cc2ccc(Cl)c(Cl)c2)Oc2ccc(NS(=O)(=O)c3ccccc3)cc2CC1=O,inactive
4,COc1ccc(S(=O)(=O)N(C)C[C@H]2OCCCC[C@H](C)Oc3ccc(NS(=O)(=O)c4ccc(F)cc4)cc3C(=O)N([C@@H](C)CO)C[C@@H]2C)cc1,inactive
5,CN(C)CCN(C(=O)/C=C/c1cccs1)c1nc2c(F)cc(F)cc2s1,inactive
6,CN1c2ccc(-c3ccccc3)cc2[C@H]2[C@H](CCN2C(=O)NC2CCCCC2)[C@@H]1CO,inactive
7,C[C@@H]1CCCCO[C@H](CN(C)C(=O)Cc2ccccc2)[C@@H](C)CN([C@@H](C)CO)C(=O)c2cc(NC(=O)Nc3ccc(C(F)(F)F)cc3)ccc2O1,inactive
8,C[C@@H]1CN([C@H](C)CO)C(=O)c2cc(NC(=O)Nc3ccccc3)ccc2O[C@@H](C)CCCCO[C@@H]1CN(C)Cc1ccc(C(F)(F)F)cc1,inactive
9,Cc1ccc(S(=O)(=O)Nc2ccc3c(c2)C(=O)N([C@@H](C)CO)C[C@@H](C)[C@H](CN(C)Cc2ccc(C(F)(F)F)cc2)OCCCC[C@H](C)O3)cc1,inactive
10,C[C@@H]1CN([C@H](C)CO)C(=O)c2cc(NC(=O)Nc3ccc(C(F)(F)F)cc3)ccc2O[C@@H](C)CCCCO[C@@H]1CN(C)C(=O)c1ccccc1,inactive
11,COc1cc(/C=C2\SC(=S)N(CCC(=O)N3CCCCC3)C2=O)cc(OC)c1OC,inactive
12,O=C1/C(=C/c2ccccc2F)SC(=S)N1CC(=O)N1CCCCC1c1cccnc1 (stereo not given),inactive
13,CC(=O)Nc1ccc(S(=O)(=O)c2ccnc3cc(Cl)ccc23)cc1,inactive
14,Cc1nc(SCC(=O)Nc2nc3ccccc3s2)c(C#N)c(C)c1C,inactive
15,O=S(=O)(c1ccccc1F)N1CC[C@@H]2[C@H]1c1cc(-c3cccc(F)c3)ccc1N[C@@H]2CO,inactive
16,Cc1noc(C)c1S(=O)(=O)Nc1ccc2c(c1)C(=O)N([C@H](C)CO)C[C@H](C)[C@@H](CN(C)C(=O)Nc1ccc(C(F)(F)F)cc1)OCCCC[C@H](C)O2,inactive
17,Cc1ccc(S(=O)(=O)Nc2ccc3c(c2)nc(CCN2CCCC2)n3C)cc1,inactive
18,Cc1ccc(S(=O)(=O)N(C)C[C@@H]2Oc3cc(C#Cc4ccncc4)ccc3S(=O)(=O)N([C@H](C)CO)C[C@@H]2C)cc1,inactive
19,COc1ccc(S(=O)(=O)Nc2ccc3c(c2)C(=O)N([C@H](C)CO)C[C@H](C)[C@H](CN(C)Cc2ccc(C(F)(F)F)cc2)OCCCC[C@H](C)O3)cc1,inactive
20,Cc1ccc(-c2csc(NC3OC(=O)c4ccccc43)n2)cc1 (stereo not given),inactive
21,O=C(/C=C/c1ccccc1)Nc1cccc(C(=O)O)c1,inactive
22,C[C@H]1CCCCO[C@H](CN(C)C(=O)C2CCCCC2)[C@@H](C)CN([C@@H](C)CO)C(=O)c2cc(NC(=O)Nc3ccc(F)cc3)ccc2O1,inactive
23,C[C@H](CO)N1C[C@H](C)[C@@H](CN(C)C(=O)C2CCCCC2)OCCCC[C@H](C)Oc2ccc(NS(=O)(=O)c3ccc(Cl)cc3)cc2C1=O,inactive
24,Cc1ccc2cccc(NS(=O)(=O)c3ccccc3)c2n1,inactive
25,C[C@@H]1CN([C@H](C)CO)C(=O)c2cc(NC(=O)NC3CCCCC3)ccc2O[C@@H](C)CCCCO[C@H]1CN(C)Cc1ccc(C(F)(F)F)cc1,inactive
26,COc1ccc(CN(C)C[C@H]2OCCCC[C@@H](C)Oc3ccc(NC(=O)Nc4ccc(F)cc4)cc3C(=O)N([C@@H](C)CO)C[C@@H]2C)cc1,inactive
27,Cc1ccc(S(=O)(=O)N(C)C[C@@H]2Oc3cc(C#Cc4ccncc4)ccc3S(=O)(=O)N([C@H](C)CO)C[C@H]2C)cc1,inactive
28,Cc1ccc(S(=O)(=O)Nc2ccc3c(c2)CC(=O)N([C@@H](C)CO)C[C@H](C)[C@@H](CN(C)C(=O)Nc2ccc(C(F)(F)F)cc2)O3)cc1,inactive
29,CO[C@@H]1CN(C)C(=O)c2cc(NC(=O)c3ccc(-c4ccccc4)cc3)ccc2OC[C@H](C)NC[C@H]1C,inactive
30,Cc1ccccc1S(=O)(=O)N1CC[C@@H]2[C@H](CO)Nc3ccc(-c4cccc(F)c4)cc3[C@@H]21,inactive
